ADAM10 inh – inhibitors of human ADAM10. inhibition, % at 7 µM. 370,000 tested, 0.62% active. O14672. recombinant ADAM10, EDANS/DABCYL FRET peptide cleavage, 3 h;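 active means inhibition above a per-campaign cutoff equal to the mean of compounds falling between control-based bounds plus 3 SD, cut at about 20% in these data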;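 further: 0% = DMSO wells while the 100% control is not disclosed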
Target sequence (O14672 214-748 limits assumed): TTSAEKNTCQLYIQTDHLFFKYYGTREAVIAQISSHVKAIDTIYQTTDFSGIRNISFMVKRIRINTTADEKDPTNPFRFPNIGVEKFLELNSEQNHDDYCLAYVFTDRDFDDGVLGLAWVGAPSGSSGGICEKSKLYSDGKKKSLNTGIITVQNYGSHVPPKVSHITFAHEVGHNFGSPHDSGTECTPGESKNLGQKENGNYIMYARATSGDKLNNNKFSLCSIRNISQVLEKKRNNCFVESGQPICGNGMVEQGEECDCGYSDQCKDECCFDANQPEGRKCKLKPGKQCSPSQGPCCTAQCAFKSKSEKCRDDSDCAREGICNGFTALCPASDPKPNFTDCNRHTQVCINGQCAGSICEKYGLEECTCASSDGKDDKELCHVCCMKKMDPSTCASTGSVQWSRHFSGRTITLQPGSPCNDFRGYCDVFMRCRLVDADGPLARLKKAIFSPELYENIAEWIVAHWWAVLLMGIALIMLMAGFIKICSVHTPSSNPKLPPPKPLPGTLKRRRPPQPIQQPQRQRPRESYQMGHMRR
PLCb3 inh – PLC-beta3 (human) inhibition, primary screen; Q01970; Purified PLC-beta3, fluorogenic substrate, fluorescence; inhibition, % at 12.2 µM; 370,000 tested, 0.18% active; AID 720704; in the data active means inhibition above about 11%;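 further: 0% = median of compound wells on plate and 100% = full blocker control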
ADAM17 inh – inhibits human ADAM17 | AID 720648 | 370,000 tested, 0.83% active | P78536 | recombinant ADAM17, EDANS/DABCYL FRET peptide cleavage | inhibition, % at 6.95 µM;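 active means inhibition above the mean of compounds lying between control limits plus 3 SD, set per campaign, cut at about 8.5% in these data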;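 further: 0% = DMSO-only wells as the low control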
KLK7 zymogen act – proKLK7 (human) activation, primary screen | purified proKLK7, EDANS-DABCYL substrate fluorescence; 100% is mature enzyme control, 0% vehicle | activation, % at 7 µM | 370,000 tested, 0.9% active | P49862 | AID 652039;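 active means activation above the mean of all tested compounds plus 3 SD, computed per campaign excluding outliers beyond control limits, cut at about 13% in these data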
PLCg1 inh – PLC-gamma1 (human) inhibition, primary screen; purified PLC-gamma1, fluorogenic substrate, fluorescence; inhibition, % at 12.2 µM; 370,000 tested, 0.84% active; AID 720700; in the data active means inhibition above about 9.5%
KLK7 act conf – confirmation of human kallikrein-7 zymogen activators | shares compounds with KLK7 zymogen act | purified proKLK7, EDANS-DABCYL substrate fluorescence; scaled: vehicle 0, mature enzyme 100 | activation, % at 7 µM | 3,200 tested, 68% active | AID 686949;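 active means activation, as change over the incubation, above the mean of all tested compounds plus 3 SD, cut at about 13% in these data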
EDANS-DABCYL int – optically interferes with EDANS-DABCYL signal, flagging KLK7 hits | shares compounds with KLK7 zymogen act | EDANS-DABCYL substrate fluorescence interference, no enzyme, 4 h; solvent 0%, active enzyme control 100% | activation, % at 7 µM | 3,200 tested, 80% active;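 active means activation above the all-compound mean plus 3 SD, ignoring values outside control-based bounds, cut at about 4.8% in these data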;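 further: value is the 4 h activation minus the activation read at time zero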
K7 EDANS ctr – counter-screen for kallikrein-7 activators: EDANS-DABCYL interference, dose response; EDANS-DABCYL peptide fluorescence interference, no enzyme; 250 tested, 20% active; EC50, µM; shares compounds with KLK7 zymogen act;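 active means compounds that raise the fluorescence signal in this interference counterscreen, with EC50 at or below 10 µM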;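 further: intact quenched peptide substrate alone read at 355 nm excitation and 520 nm emission; signal is fluorescence gain from T0 to T4 after four hours at room temperature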
* = called active by the depositor; i = inactive; . = no result given. A selection: hits, their analogues and other compounds. The true share with any hit is near 2.9%.

SMILES | ADAM10 inh | PLCb3 inh | ADAM17 inh | KLK7 zymogen act | PLCg1 inh | KLK7 act conf | EDANS-DABCYL int | others
CC1CCN(c2ccc(C(=O)O)cc2NS(=O)(=O)c2ccc(C(C)(C)C)cc2)CC1 | -10 | -10 | -1 | 0 | 2 | . | .
CC(=O)NN1C(=O)c2ccccc2NC1c1ccc(N(C)C)cc1 (stereo not given) | i | i | -434 | 8 | i | . | .
CN(C)c1cccc(-c2cnc(N3CCC(C(N)=O)CC3)nc2)c1 | -13 | -42 | -5 | . | -28 | . | .
CCC(C)C(NS(=O)(=O)c1ccc(C)cc1)C(=O)Oc1ccc2c3c(c(=O)oc2c1)CCC3 (stereo not given) | -482 | -153 | -173 | 21* | -128 | 43* | 37* | K7 EDANS ctr=>70
COc1ccc(C2Nc3ccccc3C(=O)N2NS(C)(=O)=O)cc1 (stereo not given) | -480 | -304 | -144 | 61* | -254 | 11 | 11*
Cc1cnc(C(=O)OCC(=O)Nc2cccc3ccccc23)cn1 | -7 | -10 | -3 | 0 | -4 | . | .
CCOC(=O)CC[C@@H]1CC[C@]2(CCCN(S(=O)(=O)c3ccccc3)C2)O1 | -5 | 0 | -3 | 0 | -1 | . | .
Nc1cccc2c1C(=O)N(CCOc1ccccc1F)C2=O | -333 | i | -102 | 47* | i | 72* | 78*
O=C(N/N=C/c1cc2c(cc1Br)OCO2)c1c[nH]c2ccccc12 | -1 | -11 | 1 | 15* | -12 | 0 | 1
CC(=O)c1cc2c(cc1NS(=O)(=O)c1ccccc1Br)OCO2 | 7 | -13 | -4 | 41* | -4 | 15* | 5.3* | K7 EDANS ctr=>70
COc1ccccc1NS(=O)(=O)c1cc(NC(=O)c2sccc2C)ccc1N1CCCC1 | 16 | -24 | 7 | -3 | -20 | . | .
COc1ccc2c3c(n(C(=O)OC(C)(C)C)c2c1)C1CC=C(COC(C)=O)CN1CC3 (stereo not given) | -244 | -335 | -59 | 18* | -211 | 8 | 9.5*
Cc1ccc(S(=O)c2ccc([N+](=O)[O-])c3nonc23)cc1 (stereo not given) | 2 | -92 | 5 | -1 | -63 | . | .
CCCCCCCCN1C(=O)[C@@H](CC(=O)NCCc2ccccc2OC)C[C@@]2(C(=O)OC)C1=C[C@H](COCc1ccccc1)O[C@@H]2C | -4 | -6 | -5 | 0 | -5 | . | .
Cc1cccc(C)c1NC(=O)C1CCN(c2ncccn2)CC1 | -37 | -9 | -8 | 1 | -6 | . | .
CCc1cc2c(=O)c(-c3nc4ccccc4n3C)coc2c(CN2CCCCC2C)c1O (stereo not given) | -127 | -390 | -49 | 16* | -322 | 8 | 15*
CCN(CC(=O)NCc1ccc(F)cc1)C(=O)CN1CCN(c2cc(Cl)ccc2C)CC1 | -1 | -6 | 2 | 1 | 1 | . | .
Cc1ccc(Nc2c(-c3ccco3)nc3ccccn23)cc1 | i | i | -411 | -26 | i | . | .
CCCCCNc1nc(NCCCO)c(C#N)c2c1CN(C)CC2 | i | i | -190 | 20* | i | 17* | 23*
COc1ccc(-c2cc(-c3ccccc3)nc3ncnn23)cc1 | i | i | i | 15* | i | -52 | -76
CCOC(=O)C1CCN(S(=O)(=O)c2cccc(-c3cn4cccnc4n3)c2)CC1 | i | i | i | 27* | i | 26* | -15 | K7 EDANS ctr=>69
COc1ccc(C2Nc3ccccc3C(=O)N2NS(C)(=O)=O)cc1OC (stereo not given) | i | i | -210 | 59* | -458 | 22* | 13* | K7 EDANS ctr=i
O=C(CSc1nnc(-c2ccco2)n1-c1ccc(Cl)cc1)Nc1ccc(S(=O)(=O)Nc2nccs2)cc1 | 17 | 4 | 7 | 0 | 5 | . | .
Nc1nccnc1C(=O)OCC(=O)Nc1ccc2[nH]c(=O)[nH]c2c1 | -92 | -24 | -22 | 27* | -19 | 53* | 48*
O=C(NCc1ccccc1)C(c1ccco1)N1CCN(c2ccccc2F)CC1 (stereo not given) | -1 | 3 | -1 | 0 | 4 | . | .
Nn1c(SCC(=O)Nc2cccc3ccccc23)nnc1-c1cc(-c2ccc(Cl)cc2)n[nH]1 | 3 | 2 | -1 | 0 | 2 | . | .
CCCOc1nc2ccccc2cc1/C=C/C(=O)O | -249 | -384 | -120 | 17* | -322 | 8 | 11*
COc1ccc(N2CC(C(=O)Nc3ccccc3C(=O)NC3CC3)CC2=O)cc1 (stereo not given) | -3 | -1 | -2 | 0 | 1 | . | .

Screening data deposited in PubChem by The Scripps Research Institute Molecular Screening Center.
